# Assay results taken from PubChem BioAssay (Tox21).
# Active and inactive are the calls of the source. The call rests on the fitted dose curve; in most records, active means well fitted activation curve with a large enough effect in the repeat runs; inconclusive means weak or mixed curves; inactive means flat fitted curve, though single readings scatter.
# Test: Caspase-3/7 induction in CHO-K1 cells by small molecules, qHTS assay (AID 1346980); further: nearly all actives have a fitted effect of over 15% in size
# Details: CHO-K1 caspase-3/7 induction, Caspase-Glo luminescence, 17 h; series mostly up to 92.4 µM; caspase-3/7 activation: at the top concentration
# Source text: National Center for Advancing Translational Sciences [NCATS]
# NIH Chemical Genomics Center [NCGC]
# U.S. Environmental Protection Agency [EPA]
# National Institutes of Environmental Health Sciences [NIEHS]
# National Toxicology Program [NTP]
# Apoptosis is a process of programmed cell death and plays a central role in the development of multicellular organisms. It is a highly regulated process and induces cell death by activating caspases, which are the members of cysteine aspartic acid-specific protease (caspase) family. Caspases involved in apoptosis are classified by their mechanism of action as initiator caspases (caspase-2, -8, -9 and -10) and executioner caspases (caspase-3, -6, and -7). Inhibition of apoptosis results in number of cancers, autoimmune diseases, inflammatory diseases and viral infection. To identify small molecule compounds that induce apoptosis, a homogeneous, luminescent Caspase-Glo 3/7 assay was used. Wild type CHO-K1 cells were used to screen Tox21 libraries for identifying caspase-3/7 activity inducers.
# CHO-K1 cells were dispensed at 1,500 per well in 5uL of culture medium into white solid bottom 1536-well plates (Corning Life Sciences, Corning, NY) using a Multidrop Combi (Thermo Scientific, Waltham, MA) dispenser. The assay plates were incubated at 37 C and 5% CO2 for 5hr, and then 23nL of compounds dissolved in DMSO and positive control were transferred using a Pintool station (Wako, San Diego, CA). The assay plates were incubated at 37C and 5% CO2 for 17hr. For caspase-3/7 activity read, 4uL of Caspase-Glo 3/7 reagent (Promega Corporation, Madison, WI) was added to each well of the assay plates using Flying Reagent Dispenser (FRD, Aurora Discovery, San Diego, CA) and incubated the assay plates at room temperature for 30min. The luminescence signal was quantified using a ViewLux plate reader (Perkin Elmer, Shelton, CT).
# On the % scale 0 is the no-effect control and ±100 the full control effect.
row,Structure (SMILES),caspase-3/7 activation
1,C[n+]1ccccc1/C=N/O,-0.572% [at 42.5 µM] (inactive)
2,CC/C=C/CCCCCCCCCCOC(C)=O,1.96% (inactive)
3,CCCCN=C(N)N=C(N)N,0.0447% [at 42.5 µM] (inactive)
4,O=C(CCBr)N1CCN(C(=O)CCBr)CC1,0.206% [at 42.5 µM] (inactive)
5,CCOC(=O)CC(C(C)=O)C(C)=O,0.725% (inactive)
6,O=C(O)Cc1ccccc1Oc1ccc(Cl)cc1Cl,-1.06% [at 42.5 µM] (inactive)
7,C[C@@H](CN1CC(=O)NC(=O)C1)N1CC(=O)NC(=O)C1,0.914% [at 42.5 µM] (inactive)
8,COC(=O)c1ccc(NC(C)=O)cc1OC,0.544% [at 42.5 µM] (inactive)
9,O=S(=O)(O)CC(O)CCl (stereo not given),0.581% (inactive)
10,CC(C)(C)OC=O,2.31% (inactive)
11,CCCCCC(CC)OC(=O)CCCOc1ccc(Cl)cc1Cl (stereo not given),0.342% (inactive)
12,CN(C)c1cc(NC(=O)CNC(C)(C)C)c(O)c2c1C[C@H]1C[C@H]3[C@H](N(C)C)C(=O)C(C(N)=O)=C(O)[C@@]3(O)C(=O)C1=C2O,-1.44% [at 42.5 µM] (inactive)
13,Cc1cc(N)no1,1.18% (inactive)
14,CC(C)C(C)C,-1.05% (inactive)
15,CCCCOCCCC,1.25% (inactive)
16,BrCCOc1ccccc1,0.675% (inactive)
17,CC(C)(O)CCCC1=CCC(C=O)CC1 (stereo not given),-1.07% (inactive)
18,N#CC1(N)CCCCC1,-1.36% (inactive)
19,CCc1ccc(CC)cc1,0.945% (inactive)
20,Cc1ccccc1C#N,0.761% (inactive)

row,Structure (SMILES),caspase-3/7 activation
1,COCc1nnc(-c2ccc[n+]([O-])c2)n1-c1c(Cl)c(Cl)cc2[nH]c(=O)c(=O)[nH]c12,0.62% (inactive)
2,O=C(c1ccccc1)c1cccc(O)c1,-0.245% (inactive)
3,CCO/C=C1\N=C(c2ccccc2)OC1=O,3.52% (inactive)
4,COC(=O)c1ccccc1Cl,6.32% (inactive)
5,COC(=O)C(c1ccccc1Cl)N1CCc2sccc2C1 (stereo not given),0.4% [at 42.5 µM] (inactive)
6,CCCCCCCCCCCCCC(=O)OCC,1.29% (inactive)
7,COc1cc2nc(N3CCN(C(=O)C4CCCO4)CC3)nc(N)c2cc1OC (stereo not given),-4.41% [at 42.5 µM] (inactive)
8,O=P(O)(O)C(O)(Cc1cccnc1)P(=O)(O)O,1.88% [at 42.5 µM] (inactive)
9,C=CCCCCCCCCCCCCCC,1.16% [at 19 µM] (inactive)
10,O=C(O)/C=C(\CC(=O)O)C(=O)O,4.04% [at 42.5 µM] (inactive)
11,CN(C)CCc1c[nH]c2ccc(CS(=O)(=O)N3CCCC3)cc12,0.851% [at 42.5 µM] (inactive)
12,Nc1ccc(C(=O)NCC(=O)O)cc1,-0.173% [at 42.5 µM] (inactive)
13,CN(C)CCCN(C)C,1.46% [at 8.39 µM] (inactive)
14,CC(=O)OC1CCC(C(C)(C)C)CC1 (stereo not given),-1.57% (inactive)
15,CCCOc1ccc(C(=O)OCCN(CC)CC)cc1N,2.14% [at 42.5 µM] (inactive)
16,CCOC(=O)[C@H](CCc1ccccc1)N[C@H]1CS[C@H](c2cccs2)CN(CC(=O)O)C1=O,0.179% [at 42.5 µM] (inactive)
17,CC[C@@]1(c2ccccc2)NC(=O)N(C)C1=O,0.335% [at 42.5 µM] (inactive)
18,COc1cc(S(N)(=O)=O)cc(C(=O)O)c1OC,0.96% [at 42.5 µM] (inactive)
19,NC(=O)CC[C@@H](N)C(=O)O,-0.569% [at 42.5 µM] (inactive)
20,CCCCC(CC)COC(=O)CC#N (stereo not given),0.394% (inactive)
